This is a sample that favours compounds with a hit; in the whole collection about 6.9% have one here.
IL1B secr inh: inflammasome signaling inhibition, IL-1 beta readout | THP-1 LPS/ATP IL-1B secretion, AlphaLISA, 16 h; active compounds read low | activity change, % at 57.5 µM | hit rate 4.7% among 360,000; in the data active = activity change below about -50%; inconclusive = mostly about -30% to -49%; note: % is set by controls: 0 for no effect and ±100 for the full control effect
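THP-1 cells pretreated 1 hr with compounds (up to 57.5 uM final), then stimulated with LPS (250 ng/mL final) plus ATP (1.25 mM final); secreted IL-1B measured by AlphaLISA after 16 hr, decreased signal indicating inhibition.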
MCF10A rereplic: inducers of DNA re-replication in MCF 10A breast cells | Potency, µM (doses to about 46.1 µM), for inactives: top-dose activity, positive = re-replication, most hits filed as activators | MCF 10A DNA re-replication, Hoechst nuclear intensity, 48 h | hit rate 2.9% among 350,000; note: potency is the fitted concentration of half-maximal effect; % of control where 0% means no effect; nearly all actives have a fitted effect of over 50% in size
Vif-APOBEC3F blk: blocks the Vif interaction with APOBEC3F. HeLa A3F-eYFP + Vif (tagged APOBEC3F with the HIV-1 protein that degrades it), YFP fluorescence increase. Potency, µM (highest dose often 46.1 µM), for the others: at the top dose activity, negative = active. hit rate 0.2% among 390,000; note: potency is the fitted concentration of half-maximal effect; % of control where 0% means no effect; nearly all actives have a fitted effect of over 65% in size
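Fluorescence increase (Ex 488/Em 500-530) after overnight compound treatment at 37 deg C flags inhibition of Vif-driven A3F-eYFP loss in stable HeLa A3F-eYFP/Vif cells seeded overnight beforehand.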
Giardia kill: Giardia lamblia killing; Giardia lamblia trophozoite viability; hit rate 0.15% among 340,000; activity change, % at 7.66 µM, hits read low; in the data active = activity change below about -80%; inconclusive = between about -30% and that limit;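 note: parasites exposed to compound for two days anaerobically before the ATP read; % is set by controls: 0 for no effect and ±100 for the full control effect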
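Viability, read as ATP luminescence: trophozoites at 100 cells/well, compound added, 48 hrs anaerobic at 37 deg C, then 15-30 min room-temperature development before reading.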
Vif-APOBEC3G blk: blocks the Vif interaction with human APOBEC3G; HeLa A3G-eYFP + Vif (tagged APOBEC3G with the HIV-1 protein that degrades it), YFP fluorescence, overnight; Potency, µM (doses to about 46.1 µM), without a hit: top-dose activity, negative = active, hits mostly inhibitors; hit rate 0.076% among 410,000; note: potency is the fitted concentration of half-maximal effect; % is set by controls: 0 for no effect and ±100 for the full control effect; nearly all actives have a fitted effect of over 60% in size
Target sequence (Q9HC16 whole entry, looked up): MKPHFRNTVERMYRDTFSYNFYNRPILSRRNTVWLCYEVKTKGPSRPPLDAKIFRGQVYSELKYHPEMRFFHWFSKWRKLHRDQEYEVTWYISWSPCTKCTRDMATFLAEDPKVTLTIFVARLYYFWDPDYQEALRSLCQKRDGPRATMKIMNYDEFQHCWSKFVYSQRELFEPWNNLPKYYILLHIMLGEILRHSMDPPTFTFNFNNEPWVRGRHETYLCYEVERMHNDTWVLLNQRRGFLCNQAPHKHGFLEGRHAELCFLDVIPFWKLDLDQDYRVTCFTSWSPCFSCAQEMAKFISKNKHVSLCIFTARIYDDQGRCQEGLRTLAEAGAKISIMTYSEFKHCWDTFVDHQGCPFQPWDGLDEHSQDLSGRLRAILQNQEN
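Read-out is eYFP fluorescence (Ex 488/Em 500-530) from Vif-expressing HeLa A3G-eYFP cells; more signal means A3G escaped Vif-mediated degradation. Cells plated overnight, compound pinned in, incubated overnight at 37 deg C.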
SW480 rereplic: DNA re-replication induction in SW480 cells; Potency, µM (highest dose often 46.1 µM), for the others: top-dose re-replication activation, usual class: activators; SW480 DNA re-replication, Hoechst DNA content imaging, 48 h; AID 624297; hit rate 1.8% among 340,000; note: potency is the fitted concentration of half-maximal effect; % of control where 0% means no effect; nearly all actives have a fitted effect of over 55% in size
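Image-based DNA-content assay: after two days of treatment, nuclei were labelled with the DNA dye Hoechst and imaged, and hits were compounds raising the count of nuclei showing high fluorescence intensity.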
The depositor's hits bear a star; ? = inconclusive; . = no result given; [ ] = dose if it differs, or a comment. Unless noted, calls come from the whole dose curve; as a rule, active = well fitted curve in the direction sought with a large enough effect; inconclusive = small, poorly fitted or top-dose-only effect, or another doubt; inactive = no such curve, though single readings can be large; an effect the other way counts as inactive or inconclusive.

SMILES	IL1B secr inh	MCF10A rereplic	Vif-APOBEC3F blk	Giardia kill	Vif-APOBEC3G blk	SW480 rereplic
COc1ccc(-c2noc(C3CCCN(C(=O)c4ccccc4)C3)n2)cc1 (centres undefined)	-16.5	-1.4%	-0.8%	13.7	3.6%	5.1%
CC(=O)c1ccc(Nc2nc3ccccc3nc2-n2nc(C)cc2C)cc1	.	.	-0.1%	.	-1.0%	.
Cc1nnc(NCc2ccc(F)cc2)c2c1nnn2Cc1ccccc1Cl	.	.	-1.1%	.	-0.7%	.
CCc1ccc(C2c3[nH]c4ccccc4c3CCN2C(=O)CNC(N)=O)cc1 (centres undefined)	-57.0*	1.8%	-2.0%	13.4	-16.3%	1.6%
c1ccc(-c2nnc(-c3ccccn3)nc2NC2CCCCC2)cc1	84.9	10.3µM*	?	7.5	-1.9%	?
COC(=O)c1ccc(N2CCC(C)CC2)c(N)c1	-12.0	20.6µM*	0.0%	-6.0	-8.7%	?
CCOc1ccc(N(CC(=O)Nc2ccc(C)cc2)S(=O)(=O)c2c(C)noc2C)cc1	-11.0	12.2%	-11.7%	-22.5	-3.1%	0.9%
Cc1cccc(C)c1NC(=O)c1cnn(-c2ccccc2)c1C	-61.6*	9.9%	-4.1%	7.5	1.5%	-5.7%
Cc1ccc(-n2cc(CNCCN3CCOC3=O)c(-c3cccc(C)c3)n2)cc1	-66.4*	20.1%	-0.9%	4.4	-5.7%	10.3%
Cc1ccc(NC(=O)c2cnn(-c3ccccc3)c2C)cc1	?	-6.1%	-0.9%	?	-1.6%	3.2%
O=C(NCCN1CCOCC1)c1ccc2c(c1)N(Cc1c(F)cccc1Cl)C(=O)c1ccccc1S2	0.0	?	-6.7%	20.4	-9.5%	5.8µM*
CN(Cc1cccc2cnccc12)C(=O)c1cc(COc2ccc(F)cc2Cl)on1	-51.3*	-0.6%	1.2%	-21.5	2.5%	-9.5%
COc1cccc2oc3cc(C#CC4(O)CCCCC4)ccc3c(=O)c12	?	?	5.2%	?	-1.5%	-1.6%
C=CCOc1ccccc1C(=O)/C=C1/C(=O)Nc2ccccc21	?	3.66µM*	2.8%	-27.0	?	?
CC[N+]1(CC(=O)c2ccc(OC)cc2)CCCCC1	.	.	.	.	1.8%	.
N=C(N)SCP(=O)(c1ccccc1)c1ccccc1	-85.3*	?	0.3%	3.0	-22.9%	?
CC(C)Cn1c2nc3ccccc3nc2c2c(=O)n(CCN3CCOCC3)cnc21	-55.6*	-0.2%	9.4%	12.7	0.6%	-4.1%
Cc1ccccc1Cn1nnc2c(=O)[nH]c(C3CCN(C(=O)c4ccccc4)CC3)nc21	.	.	1.1%	.	1.3%	.
COc1ccc(CCNC(=O)C2CC(=O)N(c3ccc(C)cc3)C2)cc1OC (centres undefined)	8.8	-6.9%	-9.7%	6.1	1.5%	4.0%
Cc1ccc(S(=O)(=O)Nc2nc(-c3ccccc3)cs2)cc1	17.4	-0.8%	0.3%	18.6	0.7%	-3.5%
COc1cc(OC)c(NC2(c3ccccc3)C(=O)c3ccccc3C2=O)cc1Cl	.	.	-6.1%	.	-3.6%	.
COC(=O)Oc1ccc(/C=C/C(=O)OC(C)C)cc1OC(=O)OC	5.3	?	-7.9%	-1.4	-20.7%	-1.9%
CC(=O)N1CCCc2ccc(NC(=O)c3ccc(OC(C)C)cc3)cc21	.	.	1.3%	.	-6.3%	.
Cc1nc2ccccc2n1/N=C/c1ccc([N+](=O)[O-])s1	?	18.4µM*	-14.4%	?	-8.0%	?
C/C(=N\OCC(=O)N/N=C/c1ccc(C)cc1O)c1cccs1	103.9	4.11µM*	1.1%	-9.6	-0.8%	6.51µM*
SMILES	IL1B secr inh	MCF10A rereplic	Vif-APOBEC3F blk	Giardia kill	Vif-APOBEC3G blk	SW480 rereplic
COc1ccc(S(=O)(=O)N2CCC(Oc3ccc(-n4cnnn4)cc3)CC2)cc1OC	.	.	2.0%	.	2.8%	.
O=C(O)c1ccc2c(c1)C(=O)N(c1cccc(C(=O)/C=C/c3ccccc3)c1)C2=O	-27.3	18.4µM*	-22.8%	1.0	-16.2%	1.6%
COc1cccc(N2[C@@H](CC(C)=O)c3ccc(/C=C/C(C)=O)cc3S2(=O)=O)c1	-99.8*	20.6µM*	4.0%	16.1	?	11.2%
Cc1ccc(OCc2nc(-c3ccc(C(=O)N4CCN(c5cc(Cl)ccc5C)CC4)cc3)oc2C)cc1	.	.	1.4%	.	-1.2%	.
CCOc1ccc(N(CC(=O)Nc2ccccc2OC)S(=O)(=O)c2ccccc2)cc1	49.8	?	-6.7%	5.6	?	2.31µM*
COC1=C(Br)C(=O)c2ncccc2C1=O	-14.1	5.17µM*	11.2µM*	5.1	-17.7%	2.91µM*
CC1(C)CC(=O)c2sc(NC(=O)c3cccs3)nc2C1	1.4	16.6%	1.9%	-95.7*	0.0%	-5.3%
Cc1ccc(/C=N/NC(=O)C2CC(=O)N(c3ccccc3)C2)s1 (centres undefined)	0.0	10.3%	-20.5%	1.0	?	?
COc1ccccc1NC(=O)Cn1nnc(C(=O)NCc2cccs2)c1N	37.3	1.16µM*	-17.2%	5.5	?	?
CC(=O)Nc1cccc(Oc2nc(NC(C)C)nc3cc(-c4ccccc4)sc23)c1	-62.9*	.	.	.	-4.0%	.
O=C(Nc1ccc(Cl)cc1)C(NS(=O)(=O)c1cccs1)c1ccccc1 (centres undefined)	.	.	-1.2%	.	0.1%	.
CC(=O)c1ccc(N2CCN(S(=O)(=O)c3c(C)nc4sc(C)cn4c3=O)CC2)cc1	.	.	-1.6%	.	2.2%	.
O=[N+]([O-])c1ccc(S(=O)(=O)N(CCCN2CCOCC2)Cc2cccs2)cc1	8.5	5.4%	-5.7%	?	-0.4%	-70.7%
N=c1c(C(=O)NCCN2CCOCC2)cc2c(=O)n3ccccc3nc2n1CCc1ccccc1	2.3	?	8.8%	-0.6	0.1%	10.3µM*
COc1cccc(CNC(=O)Cc2ccc(-c3ccccc3)cc2)c1	21.9	10.3µM*	-15.5%	-7.9	-17.5%	?
CN(CC(=O)Nc1ccc(Cl)c(C(F)(F)F)c1)C(=O)c1ccc(S(=O)(=O)N2CCOCC2)cc1	73.3	5.8µM*	-15.6%	4.4	?	?
CCN1/C(=C/C(C)=C/c2sc3ccccc3[n+]2CC)Sc2ccccc21	-97.5*	-7.2%	?	-5.9	13.6%	29.8%
CCCN1CNc2c(c(=O)[nH]c(=S)n2CCc2ccc(C)cc2C)C1	.	.	.	-2.5	.	.
CC(C)C[C@H]1CNC(=S)N1CC1CCCN1C[C@H](Cc1ccccc1)N1C[C@H](Cc2ccc(O)cc2)N(CC2CCCCC2)C1=S (some centres undefined)	?	-41.0%	-9.9%	-8.0	2.2%	4.61µM*
CC1CCc2onc(C(=O)N3CCN(c4ccccc4)CC3)c2C1 (centres undefined)	.	.	0.8%	.	4.7%	.
CCOc1ccc(C2c3cc(OC)c(OC)cc3CC(=O)N2c2ccc(OC)cc2)cc1 (centres undefined)	-13.4	124.0%	-0.5%	-2.9	?	14.6µM*
